Consider 34 compounds from PubChem BioAssay (NCATS).

Inconclusive results are not listed. The list shows a part of the results. A call without a number means that no potency is given here. Active and inactive are the calls of the source. The call rests on the fitted dose curve; in most records, active means well fitted curve in the direction sought with a large enough effect; inconclusive means small, poorly fitted or top-dose-only effect, or another doubt; inactive means no such curve, though single readings can be large; an effect the other way counts as inactive or inconclusive.

Experiment [1] deals with Tumor susceptibility gene 101 protein (Homo sapiens) (UniProt Q99816). Nature of the experiment: qHTS Assay for Iinhibitors of HIV-1 Budding by Blocking the Interaction of PTAP/TSG101: Hit Validation (AID 651600). Further: nearly all actives have a fitted effect of over 70% in size. Further: potency means the concentration at half of the fitted maximal effect. In outline: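 Compounds are added to the Tsg101 binding domain (10 uM final) in pH 7.5 HEPES buffer. FITC-PTAP peptide follows at 50 nM final. After 20 min at r.t., polarized FITC emission is measured.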
Tumor susceptibility gene 101 protein (Homo sapiens), sequence (Q99816 whole entry, looked up, the tested form may be a part): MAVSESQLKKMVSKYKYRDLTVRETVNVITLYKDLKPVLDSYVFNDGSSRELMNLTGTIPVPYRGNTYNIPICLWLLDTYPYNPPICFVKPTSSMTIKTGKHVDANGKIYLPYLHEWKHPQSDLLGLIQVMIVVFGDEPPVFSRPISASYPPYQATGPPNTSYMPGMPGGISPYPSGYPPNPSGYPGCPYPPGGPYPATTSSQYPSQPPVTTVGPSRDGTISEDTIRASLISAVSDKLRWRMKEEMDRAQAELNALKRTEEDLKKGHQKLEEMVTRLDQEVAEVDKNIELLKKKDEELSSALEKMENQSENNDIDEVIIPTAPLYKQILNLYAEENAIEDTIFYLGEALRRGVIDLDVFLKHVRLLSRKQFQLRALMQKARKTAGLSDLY

Experiment [2] concerns the target ATPase family AAA domain-containing protein 5 (Homo sapiens) (UniProt Q96QE3). In words: qHTS screen for small molecules that inhibit ELG1-dependent DNA repair in human embryonic kidney (HEK293T) cells expressing luciferase-tagged ELG1: Hit Confirmation using MMS Stimulated ELG1 (AID 624249). Further: nearly all actives have a fitted effect of over 60% in size. Further: potency means the concentration at half of the fitted maximal effect. In outline:
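HEK293T ELG1-luc, 2,000 cells/well; ~5 h post-seed: cpd + MMS (10 µM final); 16 h; luc read w/ Amplight.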

Experiment [3] concerns the target Luciferin 4-monooxygenase (Photinus pyralis) (UniProt P08659). In words: qHTS screen for small molecules that inhibit ELG1-dependent DNA repair: Hit Confirmation in Biochemical Luciferin Assay (AID 624253). Further: series mostly up to about 57 µM. In outline:
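Cell-free firefly luciferase counterassay: compounds were added to substrate reagent, then luciferase enzyme was added. Luminescence read on a CCD-based imager.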

The nature of experiment [4]: qHTS for Inhibitors of Ubiquitin-specific Protease USP2a Using CHOP2 as the Reporter: K633 Counterscreen (AID 652168). Further: series mostly up to about 57 µM. A digest of the protocol: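 Cell-free interference counterscreen without USP2a: compounds pinned into enzyme-free buffer (20 mM Tris pH 8, 2 mM beta-mercaptoethanol, 0.05% Chaps), then DiUb K48-4IQF substrate added (100 nM stock); fluorescence read kinetically, Ex 525/Em 598.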

Experiment [5] can be described thus: qHTS for Inhibitors of Ubiquitin-specific Protease USP2a Using CHOP2 as the Reporter: Cytotox Assay (AID 652170). Further: nearly all actives have a fitted effect of over 70% in size. Further: potency means the concentration at half of the fitted maximal effect. In outline:
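HCT116 human colon cancer cells, 600 per well in DMEM with 10% FBS, exposed to compounds for 72 hr at 37 deg C. ATP measured by CellTiter-Glo luminescence, normalized to DMSO cells and no-cell background.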

In experiment [6] the target is Ubiquitin carboxyl-terminal hydrolase 2 (Homo sapiens) (UniProt O75604). In words: qHTS for Inhibitors of Ubiquitin-specific Protease USP2a Using CHOP2 as the Reporter: K484 Substrate (AID 652173).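 Further: cleavage of internally quenched K48 di-ubiquitin substrate measured as rising fluorescence over time; potency means the concentration at half of the fitted maximal effect; nearly all actives have a fitted effect of over 70% in size.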 In outline:
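USP2 (dispensed at 5 nM) was pinned with compounds, then DiUb K48 internally quenched fluorescent substrate (dispensed at 100 nM) was added. The buffer was 20 mM Tris pH 8, 2 mM beta-mercaptoethanol and 0.05% CHAPS. Cleavage was read kinetically as rising fluorescence, Ex 525/Em 598.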

ATPase family AAA domain-containing protein 5 (Homo sapiens), sequence (Q96QE3 whole entry, looked up, the tested form may be a part): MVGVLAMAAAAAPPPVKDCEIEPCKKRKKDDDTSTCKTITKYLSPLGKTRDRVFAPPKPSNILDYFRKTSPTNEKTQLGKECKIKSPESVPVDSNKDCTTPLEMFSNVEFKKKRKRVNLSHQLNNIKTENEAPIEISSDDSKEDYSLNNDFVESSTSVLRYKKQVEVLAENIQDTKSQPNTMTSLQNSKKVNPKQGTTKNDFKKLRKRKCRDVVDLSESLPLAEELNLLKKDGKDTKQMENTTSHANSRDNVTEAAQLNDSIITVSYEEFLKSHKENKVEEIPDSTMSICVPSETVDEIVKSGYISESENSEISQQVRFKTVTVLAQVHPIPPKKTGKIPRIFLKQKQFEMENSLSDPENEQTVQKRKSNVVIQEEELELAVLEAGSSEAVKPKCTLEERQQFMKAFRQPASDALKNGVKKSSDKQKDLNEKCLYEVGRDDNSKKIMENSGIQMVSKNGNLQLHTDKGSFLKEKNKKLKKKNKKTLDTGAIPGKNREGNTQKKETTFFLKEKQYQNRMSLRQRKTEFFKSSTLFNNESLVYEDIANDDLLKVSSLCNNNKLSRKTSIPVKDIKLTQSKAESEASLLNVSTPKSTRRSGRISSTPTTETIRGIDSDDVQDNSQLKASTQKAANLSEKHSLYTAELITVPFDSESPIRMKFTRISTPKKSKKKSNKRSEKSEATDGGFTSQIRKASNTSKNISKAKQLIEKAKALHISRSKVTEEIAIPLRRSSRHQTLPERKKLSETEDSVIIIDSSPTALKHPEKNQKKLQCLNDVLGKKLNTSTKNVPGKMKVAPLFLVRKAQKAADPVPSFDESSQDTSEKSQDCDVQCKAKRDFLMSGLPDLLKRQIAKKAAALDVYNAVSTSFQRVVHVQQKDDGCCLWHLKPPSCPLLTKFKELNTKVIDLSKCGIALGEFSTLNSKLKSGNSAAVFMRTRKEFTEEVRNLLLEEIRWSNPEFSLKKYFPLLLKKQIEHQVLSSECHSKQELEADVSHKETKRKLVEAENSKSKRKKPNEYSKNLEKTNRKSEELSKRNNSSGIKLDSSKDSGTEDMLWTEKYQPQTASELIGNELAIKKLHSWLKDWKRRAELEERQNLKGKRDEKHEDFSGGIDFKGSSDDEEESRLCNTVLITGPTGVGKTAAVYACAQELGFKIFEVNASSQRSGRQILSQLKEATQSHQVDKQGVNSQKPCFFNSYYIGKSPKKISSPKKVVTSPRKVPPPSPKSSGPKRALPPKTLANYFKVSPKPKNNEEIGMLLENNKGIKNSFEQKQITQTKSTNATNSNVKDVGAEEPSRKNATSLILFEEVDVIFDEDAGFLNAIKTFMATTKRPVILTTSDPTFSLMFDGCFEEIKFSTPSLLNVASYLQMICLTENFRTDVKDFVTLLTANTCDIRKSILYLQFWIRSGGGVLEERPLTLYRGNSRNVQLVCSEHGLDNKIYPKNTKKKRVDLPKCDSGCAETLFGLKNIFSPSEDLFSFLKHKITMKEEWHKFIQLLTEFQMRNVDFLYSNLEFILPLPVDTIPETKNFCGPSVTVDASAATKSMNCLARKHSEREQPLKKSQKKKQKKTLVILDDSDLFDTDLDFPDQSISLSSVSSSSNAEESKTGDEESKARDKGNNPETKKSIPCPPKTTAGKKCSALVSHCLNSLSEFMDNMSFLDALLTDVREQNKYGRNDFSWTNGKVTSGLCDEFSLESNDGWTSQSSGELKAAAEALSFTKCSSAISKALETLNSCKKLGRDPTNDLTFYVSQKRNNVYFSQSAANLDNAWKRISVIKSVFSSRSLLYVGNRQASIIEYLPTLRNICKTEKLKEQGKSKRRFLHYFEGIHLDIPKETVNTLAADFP
Ubiquitin carboxyl-terminal hydrolase 2 (Homo sapiens), sequence (O75604 whole entry, looked up): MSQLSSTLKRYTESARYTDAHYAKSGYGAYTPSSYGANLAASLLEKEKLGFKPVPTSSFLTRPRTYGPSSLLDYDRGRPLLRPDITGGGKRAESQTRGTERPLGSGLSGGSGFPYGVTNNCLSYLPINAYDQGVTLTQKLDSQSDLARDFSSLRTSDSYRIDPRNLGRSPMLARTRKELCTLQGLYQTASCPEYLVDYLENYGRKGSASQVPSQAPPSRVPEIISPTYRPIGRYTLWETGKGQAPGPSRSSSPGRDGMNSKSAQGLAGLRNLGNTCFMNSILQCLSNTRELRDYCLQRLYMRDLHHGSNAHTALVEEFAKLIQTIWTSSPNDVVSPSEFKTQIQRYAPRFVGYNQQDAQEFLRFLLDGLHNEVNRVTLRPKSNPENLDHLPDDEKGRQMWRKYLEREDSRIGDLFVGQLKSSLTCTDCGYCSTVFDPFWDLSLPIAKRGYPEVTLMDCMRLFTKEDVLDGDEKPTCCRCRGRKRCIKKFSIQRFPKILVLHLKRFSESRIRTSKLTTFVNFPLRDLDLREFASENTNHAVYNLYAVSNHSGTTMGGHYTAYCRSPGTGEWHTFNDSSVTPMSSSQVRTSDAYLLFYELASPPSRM

For the compound `CC1(C)CC(=O)C2=C(C1)OC(N)=C(C#N)C2c1cc2c(cc1[N+](=O)[O-])OCO2` (stereo unspecified), the Potency result in experiment [1] is “inactive”.
Same read-out and setting: for `CN1c2ccc(C=O)c3c(C=O)ccc(c23)N(C)C1(C)C` the value was “inactive”.
Still for that read-out and setting: in the case of `C(=N\NC1=Nc2cccc3cccc1c23)/c1ccccc1` it was “inactive”; in that of `Cc1nc2nc(-c3cccs3)cn2nc1C`, “inactive”.
Same read-out and setting: in the case of `CCOc1cc(/C=C(\C#N)c2nc(-c3cccs3)c(NC(C)=O)s2)ccc1O` it was “inactive”.
Consider `COc1ccc(NC(=O)C2CCC(CNc3c(N4CCCCC4)c(=O)c3=O)CC2)c(OC)c1` (stereo unspecified), for which the Potency result in experiment [2] and in experiment [3] was “inactive” throughout.
For `CCCCCOc1ccc(/C=c2\sc3nc(=O)c(-c4ccccc4)nn3c2=O)cc1OC`, the Potency entry in experiment [1] was “inactive”.
Regarding `O=C(C1CCCN(S(=O)(=O)c2ccccc2)C1)N1CCN(c2ccc(F)cc2)CC1` (stereo unspecified), the Potency in experiment [2] was 4.45 µM (active). Besides, the Potency entry in experiment [3] was “inactive”.
As for `Oc1c(C=Nc2ccccc2)sc2ccccc12`, the Potency entry in experiment [1] is “inactive”.
On to `CC(=O)c1ccc(N2C(=O)C3C(C2=O)C(C(=O)c2ccc(Cl)cc2)N2CCCC32)cc1` (stereo unspecified), for which the Potency result in experiment [1] is “inactive”.
Same read-out and setting: in the case of `CC1CC(C)CN(C(=O)c2ccc3c(c2NCCO)C(=O)c2ccccc2C3=O)C1` (stereo unspecified) it was “inactive”.
On to `CC1C2C(c3ccccc3)N(C)C(=O)N(C)C2N(C)C(=O)N1C` (stereo unspecified), for which the Potency result in experiment [1] was “inactive”.
Still for that read-out and setting: for `CSCC(C)N1CCC(n2nccc2NC(=O)CCCc2ccccc2)CC1` (stereo unspecified) the value was 13 µM (active); for `Nc1c(C(=O)C2CC2)sc2nc(-c3ccccc3)cc(C(F)(F)F)c12`, “inactive”.
As to `CCN(CC)c1ccc(/C=C(\C#N)C(=O)NCc2ccccc2)cc1`, in experiment [1], the Potency is 14.6 µM (active).
The same measure, in the same setting: for `COc1ccc(CCn2c(NN=C(C)C)nc3c2c(=O)[nH]c(=O)n3C)cc1` the value was “inactive”; for `COc1cccc2c1C(=O)c1c(O)c3c(c(O)c1C2=O)C[C@](O)(C(C)=O)C[C@H]3O[C@@H]1C[C@@H](N)[C@@H](O)[C@@H](C)O1`, 14.6 µM (active).
The same measure, in the same setting: in the case of `COc1cc(/C=c2\sc3nc(=O)c(-c4ccccc4)nn3c2=O)ccc1OCCC(C)C` it was “inactive”; in that of `COc1ccccc1N1C(C)=CC(=C(C#N)c2nc3ccccc3s2)C=C1C`, 25.9 µM (active).
Turning to `COc1ccc(CSc2nc(N3CCOCC3)c3c(c2C#N)CC(C)(C)OC3)cc1`, the Potency result in experiment [2] and in experiment [3] was “inactive” in each case.
Consider `Nc1c(C(=O)O)sc2nc(-c3ccccc3)cc(-c3ccc(Cl)cc3)c12`, for which, in experiment [1], the Potency result was “inactive”.
`COc1ccc(S(=O)(=O)Nc2ccc3oc(C)c(C(C)=O)c3c2)cc1`: the Potency in experiment [2] is 3.97 µM (active).
Consider `c1ccc2[nH]c3cc4ncnc4cc3nc2c1`, for which the Potency in experiment [1] was 6.51 µM (active).
Still for that read-out and setting: in the case of `CCCCNc1c2c3c(cccc3n(C)c1=O)C(=O)c1ccccc1-2` it was 5.8 µM (active); in that of `Clc1ccc(C2=CC(c3ccco3)n3ncnc3N2)cc1` (stereo unspecified), “inactive”.
Consider `CC(=O)N1CCc2cc(Br)cc(S(=O)(=O)CCC(=O)Nc3c(C)n(C)n(-c4ccccc4)c3=O)c21`, for which, in experiment [3], the Potency entry is “inactive”.
Turning to `C/C(N)=C(/C#N)C(=O)CSc1ncnc2ccccc12`, the Potency entry in experiment [1] was “inactive”.
Take `Cc1ccc(S(=O)(=O)Nc2cnccc2C(=O)Nc2nc(-c3ccc(Oc4ccccc4)cc3)cs2)cc1`: in experiment [4], the result was inactive. Moreover, the Potency is 20.9 µM (active) in experiment [5] and 2.17 µM (active) in experiment [6].
The corresponding values for `Cc1ccc(S(=O)(=O)Nc2cnccc2C(=O)Nc2nc(-c3cccc(F)c3)cs2)cc1` are “inactive”, 20.9 µM (active) and 1.37 µM (active).
The corresponding values for `Cc1ccc(S(=O)(=O)Nc2cnccc2C(=O)Nc2ccc(C#N)cc2)cc1` are “inactive”, “inactive” and 21.7 µM (active).
For the compound `COc1cccc(S(=O)(=O)Nc2cnccc2C(=O)Nc2nc(-c3ccccc3)cs2)c1`, in experiment [4], the outcome was inactive. In addition, the Potency in experiment [5] is 23.5 µM (active).
Regarding `CC(=O)Nc1ccc(NC(=O)c2cc(-c3ccc(C)c(C)c3)nc3ccccc23)cc1`, the result in experiment [4] was inactive.
As for `N#Cc1cnc(NS(=O)(=O)c2ccc(NC(=O)Cc3ccc(Cl)c(Cl)c3)cc2)s1`, the compound was classed as inactive in experiment [4]. Besides, in experiment [5], the Potency result was “inactive”. Moreover, in experiment [6], the Potency is 3.43 µM (active).
Consider `O=C(Nc1nc(-c2ccccc2)cs1)c1ccncc1NS(=O)(=O)c1ccccc1`, for which the call in experiment [4] was inactive.
